Measurements taken from PubChem BioAssay (NCI).
This is part of a sample that, as a whole, favours compounds with a hit. Of some 79,000 tested, about 15% had one in any assay. Active and inactive are the calls of the source. Cut-off read from the data, not from the text of the source: active = growth inhibition above about 70%; inactive = the rest.

Experiments:
[1] = NCI Yeast Anticancer Drug Screen. Data for the rad52 strain (AID 147);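 note: 0% = growth of vehicle-treated control cultures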; details: S. cerevisiae rad52 mutant growth inhibition, hits give high values
In short: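 The repair-mutant yeast strain was incubated with compounds, then growth was read and inhibition derived relative to vehicle.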

[2] = NCI Yeast Anticancer Drug Screen. Data for the wt1 strain (AID 149);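 note: 0% = growth of vehicle-treated wt1 cultures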; details: S. cerevisiae wt1 strain (SPY 50644) growth inhibition, hits give high values
In short: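 Measured: growth of wt1 yeast under compound versus vehicle treatment, reported as inhibition.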

[3] = NCI Yeast Anticancer Drug Screen. Data for the rad50EPP+ strain (AID 151);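 note: 0% = growth of vehicle-treated control cultures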; details: S. cerevisiae rad50 mutant strain, hits give high values
In short: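 Vehicle-normalised growth inhibition; rad50EPP+ yeast strain, altered in DNA damage repair, compound-treated.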

[4] = NCI Yeast Anticancer Drug Screen. Data for the mgt1 strain (AID 153); details: S. cerevisiae mgt1 mutant growth inhibition, hits give high values
In short: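 Vehicle-normalized growth inhibition is determined in mgt1 yeast, a strain selected for a defined alteration in DNA repair or cell cycle control.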

[5] = NCI Yeast Anticancer Drug Screen. Data for the rad50 strain (AID 155);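 note: 0% = growth of vehicle-only cultures of the same strain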; details: S. cerevisiae rad50 strain growth inhibition, hits give high values
In short: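 Growth of the mutant yeast was measured after compound exposure and referenced to vehicle-treated cultures.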

[6] = NCI Yeast Anticancer Drug Screen. Data for the mec2-1 strain (AID 157); details: S. cerevisiae mec2-1 strain, hits give high values
In short: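 Mutant yeast (mec2-1) grown with compound; growth inhibition relative to vehicle control reported.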

[7] = NCI Yeast Anticancer Drug Screen. Data for the rad14 strain (AID 159);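 note: 0% = growth of vehicle-treated control cultures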; details: S. cerevisiae rad14 strain growth inhibition, hits give high values
In short: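 Here, inhibition of yeast growth was measured after compound exposure, using a strain with a genetic defect in DNA damage repair and vehicle-treated cultures as the reference.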

[8] = NCI Yeast Anticancer Drug Screen. Data for the sgs1 mgt1 strain (AID 161);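 note: 0% = growth of cultures given vehicle only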; details: S. cerevisiae sgs1 mgt1 strain, hits give high values
In short: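 Growth of a repair-deficient yeast mutant was monitored after compound treatment and expressed as inhibition relative to vehicle-treated cultures.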

[9] = NCI Yeast Anticancer Drug Screen. Data for the CLN2oe strain (AID 163);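 note: 0% = growth of vehicle-only control cultures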; details: S. cerevisiae CLN2oe strain, hits give high values
In short: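 Compounds are applied to yeast harbouring a defined cell-cycle control change; reduced growth compared with vehicle-treated controls gives the value.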

[10] = NCI Yeast Anticancer Drug Screen. Data for the cln2 rad14 strain (AID 165);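 note: 0% = growth equal to vehicle treated cultures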; details: S. cerevisiae cln2 rad14 strain, hits give high values
In short: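 Readout is yeast growth inhibition versus vehicle-treated controls, using a strain with cln2 and rad14 alterations exposed to compound.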

[11] = NCI Yeast Anticancer Drug Screen. Data for the bub3 strain (AID 167); details: S. cerevisiae bub3 mutant strain, hits give high values
In short: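 Whole-cell yeast assay. The mutant strain was incubated with compounds, and growth inhibition was determined by comparison with vehicle-treated cells.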

[12] = NCI Yeast Anticancer Drug Screen. Data for the wt2 strain (AID 169);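 note: 0% = growth of vehicle-treated yeast cultures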; details: S. cerevisiae wt2 strain growth inhibition, hits give high values
In short: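 Against vehicle-treated controls, the growth of yeast exposed to each compound was compared, and the inhibition was recorded.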

[13] = NCI Yeast Anticancer Drug Screen. Data for the mlh1 strain (AID 171);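 note: 0% = growth of vehicle-treated control cultures of the same strain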; details: S. cerevisiae mlh1 strain growth inhibition, hits give high values
In short: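 Measured: yeast growth. Reference: vehicle-treated controls. Organism: strain with a defined alteration affecting DNA damage repair or cell cycle control, treated with compound.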

[14] = NCI Yeast Anticancer Drug Screen. Data for the sgs1 strain (AID 173);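 note: 0% = growth of vehicle-only control cultures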; details: S. cerevisiae sgs1 mutant, hits give high values
In short: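 Each compound was added to cultures of the altered yeast strain. Growth was recorded, and inhibition was derived by comparison with vehicle controls.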

[15] = NCI Yeast Anticancer Drug Screen. Data for the mlh1 rad18 strain (AID 175); details: S. cerevisiae mlh1 rad18 strain growth inhibition, hits give high values
In short: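 Genetically defined yeast (DNA repair-deficient) exposed to compounds; growth inhibition determined relative to vehicle.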

[16] = NCI Yeast Anticancer Drug Screen. Data for the rad18 strain (AID 177); details: S. cerevisiae rad18 mutant growth inhibition, hits give high values
In short: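 Vehicle-treated cultures served as the baseline for scoring compound-induced growth inhibition in DNA-repair-mutant yeast.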

[17] = at 5.0 µM (retest, dose inferred, filed as 0.5)
[18] = at 50.0 µM (retest, dose inferred, filed as 5.0)

Measured: growth inhibition

CCNCC(=O)O[C@]1(CC)C(=O)OCc2c1cc1n(c2=O)Cc2cc3ccccc3nc2-1
inactive: [1]; at 1.2 µM 38% | [1]; at 3.7 µM 28% | [1]; at 11.0 µM 20% | [1]; at 33.0 µM 19% | [1]; at 100.0 µM 16% | [2]; at 1.2 µM 19% | [2]; at 3.7 µM 12% | [2]; at 11.0 µM 13% | [2]; at 33.0 µM 2% | [2]; at 100.0 µM 4% | [3]; at 1.2 µM 35% | [3]; at 3.7 µM 25% | [3]; at 11.0 µM 9% | [3]; at 33.0 µM 2% | [3]; at 100.0 µM -11% | [4]; at 1.2 µM 22% | [4]; at 3.7 µM 33% | [4]; at 11.0 µM 26% | [4]; at 33.0 µM 18% | [4]; at 100.0 µM 23% | [5]; at 1.2 µM 22% | [5]; at 3.7 µM 15% | [5]; at 11.0 µM 17% | [5]; at 33.0 µM 10% | [5]; at 100.0 µM -6% | [6]; at 1.2 µM 35% | [6]; at 3.7 µM 19% | [6]; [17] 4% | [6]; at 11.0 µM 19% | [6]; at 33.0 µM 6% | [6]; at 100.0 µM 6% | [7]; at 1.2 µM 11% | [7]; at 3.7 µM 6% | [7]; at 11.0 µM -1% | [7]; at 33.0 µM 6% | [7]; at 100.0 µM 1% | [8]; [17] 31% | [8]; [18] 60% | [8]; at 50.0 µM 57.5% | [9]; at 1.2 µM 33% | [9]; at 3.7 µM 30% | [9]; at 11.0 µM 32% | [9]; at 33.0 µM 22% | [9]; at 100.0 µM 18% | [10]; [17] 15% | [10]; [18] 31% | [10]; at 50.0 µM 25.6% | [11]; at 1.2 µM 28% | [11]; at 3.7 µM 1% | [11]; [17] 7% | [11]; at 11.0 µM 14% | [11]; at 33.0 µM -2% | [11]; [18] 39% | [11]; at 50.0 µM 40.8% | [11]; at 100.0 µM -6% | [12]; at 1.2 µM -29% | [12]; at 3.7 µM -32% | [12]; at 11.0 µM -19% | [12]; at 33.0 µM 25% | [13]; at 1.2 µM 13% | [13]; at 3.7 µM 6% | [13]; at 11.0 µM -2% | [13]; at 33.0 µM -13% | [13]; at 100.0 µM -21% | [14]; at 1.2 µM 9% | [14]; at 3.7 µM 15% | [14]; at 11.0 µM 13% | [14]; at 33.0 µM 5% | [14]; at 100.0 µM -21% | [15]; [17] 16% | [15]; [18] 47% | [15]; at 50.0 µM 47.4% | [16]; at 1.2 µM 25% | [16]; at 3.7 µM 27% | [16]; at 11.0 µM 21% | [16]; at 33.0 µM 22% | [16]; at 100.0 µM 13%
active: [5]; [17] 72% | [5]; [18] 90% | [5]; at 50.0 µM 86% | [6]; [18] 73% | [6]; at 50.0 µM 76% | [12]; at 100.0 µM 76%

Nc1ccc(Cl)cc1C(=O)c1ccccc1
active: [1]; at 100.0 µM 97% | [2]; at 100.0 µM 98% | [3]; at 100.0 µM 90% | [4]; at 100.0 µM 97% | [5]; [18] 82% | [5]; at 50.0 µM 91% | [5]; at 100.0 µM 97% | [6]; [18] 86% | [6]; at 50.0 µM 72.2% | [6]; at 100.0 µM 97% | [7]; at 100.0 µM 97% | [8]; [18] 98% | [8]; at 50.0 µM 90.7% | [9]; at 100.0 µM 97% | [10]; [18] 96% | [10]; at 50.0 µM 71.4% | [11]; [18] 96% | [11]; at 50.0 µM 88.1% | [11]; at 100.0 µM 96% | [12]; at 100.0 µM 97% | [13]; at 100.0 µM 97% | [14]; at 100.0 µM 98% | [15]; [18] 81% | [15]; at 50.0 µM 88.4% | [16]; at 100.0 µM 97%
inactive: [1]; at 1.2 µM -15% | [1]; at 3.7 µM -16% | [1]; at 11.0 µM -15% | [1]; at 33.0 µM 46% | [2]; at 1.2 µM -20% | [2]; at 3.7 µM -10% | [2]; at 11.0 µM -10% | [2]; at 33.0 µM 39% | [3]; at 1.2 µM -7% | [3]; at 3.7 µM -2% | [3]; at 11.0 µM 4% | [3]; at 33.0 µM 44% | [4]; at 1.2 µM -28% | [4]; at 3.7 µM -42% | [4]; at 11.0 µM -43% | [4]; at 33.0 µM 3% | [5]; at 1.2 µM -17% | [5]; at 3.7 µM -19% | [5]; [17] 48% | [5]; at 11.0 µM -4% | [5]; at 33.0 µM 57% | [6]; at 1.2 µM -38% | [6]; at 3.7 µM -33% | [6]; [17] 54% | [6]; at 11.0 µM -18% | [6]; at 33.0 µM 0% | [7]; at 1.2 µM -25% | [7]; at 3.7 µM -23% | [7]; at 11.0 µM -15% | [7]; at 33.0 µM 46% | [8]; [17] -19% | [9]; at 1.2 µM 5% | [9]; at 3.7 µM -5% | [9]; at 11.0 µM 5% | [9]; at 33.0 µM 20% | [10]; [17] 57% | [11]; at 1.2 µM -35% | [11]; at 3.7 µM -40% | [11]; [17] -6% | [11]; at 11.0 µM -52% | [11]; at 33.0 µM -23% | [12]; at 1.2 µM -2% | [12]; at 3.7 µM -5% | [12]; at 11.0 µM -6% | [12]; at 33.0 µM 21% | [13]; at 1.2 µM -23% | [13]; at 3.7 µM -33% | [13]; at 11.0 µM -31% | [13]; at 33.0 µM 22% | [14]; at 1.2 µM -7% | [14]; at 3.7 µM 1% | [14]; at 11.0 µM 7% | [14]; at 33.0 µM 63% | [15]; [17] 39% | [16]; at 1.2 µM -12% | [16]; at 3.7 µM -12% | [16]; at 11.0 µM -2% | [16]; at 33.0 µM 69%
